The source of these data is PubChem BioAssay.

The nature of test [1]: compound effects on lung adenocarcinoma cell viability – A549, calcein-AM fluorescence, 48 h, basal, profiling panel (AID 1162). Also: test concentration not given here. The note with it: higher = more signal.
A short description of test [2]: compound effects on differentiated 3T3-L1 adipocyte viability – cell-based, 3T3-L1 adipocytes, calcein-AM fluorescence, 48 h, basal, profiling panel (AID 1163). Also: test concentration not given here. Conditions: 3T3-L1 adipocytes viability, higher = more signal.
Test [3] is described as follows: compound effects on hepatocellular carcinoma cell viability – HepG2, calcein-AM fluorescence, 48 h, basal, profiling panel (AID 1164). Also: test concentration not given here. Conditions: higher = more signal.
Test [4] is described as follows: compound effects on multiple myeloma cell viability – MM1S, calcein-AM fluorescence, 48 h, basal, profiling panel (AID 1165).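 Also: viability of MM1S multiple myeloma cells under basal unstimulated conditions; test concentration not given here.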 The note with it: higher = more signal.
A short description of test [5]: calcein-AM signal in unstimulated myeloma cells – cell-based, calcein-AM fluorescence, 48 h, PK04 Diversity Set, profiling panel (AID 1166).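 Also: cells grown under basal conditions without added stimulus; test concentration not given here.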 Conditions: RPMI8226 myeloma viability, higher = more signal.
Test [6] can be described thus: JC-1 mitochondrial signal, unstimulated HepG2 cells – cell-based, JC-1 fluorescence, 24 h, 100 nL compound, profiling panel (AID 1167). Also: test concentration not given here. The note with it: HepG2 mitochondrial potential, higher = more signal.
A short description of test [7]: JC-1 mitochondrial signal, unstimulated adipocytes – cell-based, JC-1 fluorescence, 3T3-L1 adipocytes, 24 h, 100 nL compound, profiling panel (AID 1168). Also: test concentration not given here. Conditions: JC-1 mitochondrial fluorescence, higher = more signal, called active from +8 up or from −8 down.
Test [8] in a line: JC-1 mitochondrial signal, unstimulated myeloma cells – cell-based, JC-1 fluorescence, RPMI8226, 24 h, 100 nL compound, profiling panel (AID 1169). Also: test concentration not given here. The note with it: JC-1 mitochondrial potential fluorescence, higher = more signal.
Test [9] is described as follows: JC-1 mitochondrial signal, unstimulated MM1S myeloma – cell-based, JC-1 fluorescence, 24 h, 100 nL compound, profiling panel (AID 1170). Also: test concentration not given here. Conditions: MM1S mitochondrial potential, higher = more signal.
The nature of test [10]: resazurin metabolic signal in A549 cells – cell-based, resazurin fluorescence, 24 h, PK04 Diversity Set, profiling panel (AID 1171). Also: test concentration not given here. Conditions: A549 viability, higher = more signal, called active from +8 up or from −8 down. Background: The colour change of resazurin is a common sign of viable cells or microbes.
Test [11] can be described thus: resazurin metabolic signal in HepG2 cells – cell-based, resazurin fluorescence, 24 h, PK04 Diversity Set, profiling panel (AID 1172). Also: test concentration not given here. The note with it: HepG2 viability, higher = more signal.
A short description of test [12]: budding yeast growth changes without added modifier – OD600, strain BY4716, 24 h, basal condition, primary screen (AID 1173). Conditions: S. cerevisiae BY4716 growth, OD600, 24 h; higher = more signal, called active from +8 up or from −8 down.
Test [13] in a line: viability profiling in MM1S myeloma cells – cell-based, resazurin fluorescence, basal, 24 h, PK04 Diversity Set, profiling panel (AID 1174). Also: test concentration not given here. The note with it: higher = more signal, called active from +8 up or from −8 down.
The target in test [14] is Dihydroorotate dehydrogenase (quinone), mitochondrial (Plasmodium falciparum (isolate 3D7)) (UniProt Q08210). The test is described as follows: inhibition of P. falciparum DHODH – biochemical, C-terminal His tag, absorbance 600 nm, primary screen (AID 1175).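 Also: recombinant parasite enzyme with a five histidine tag at its C terminus; test concentration not given here.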 The note with it: PfDHODH enzyme, DCIP absorbance 600 nm; higher = more signal, called active from +8 up or from −8 down.

The nature of test [15]: growth modulation of vineyard yeast isolate – strain RM11-1a, OD600, basal, 24 h, primary screen (AID 1177).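 Also: cultures grown under basal conditions with no added stressor; test concentration not given here.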 The note with it: S. cerevisiae RM11-1a growth, OD600, 24 h; higher = more signal, called active from +8 up or from −8 down.
Test [16] is described as follows: growth of efflux-deficient E. coli DRC39 – strain DRC39, OD650, 24 h, E. coli filamentation inducers, primary screen (AID 1178).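 Also: growth measured as culture turbidity by optical density at 650 nm; test concentration not given here.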 Conditions: E. coli DRC39 acrAB, higher = more signal, called active from +8 up or from −8 down.
Test [17] can be described thus: growth of efflux-deficient E. coli DRC39 – strain DRC39, OD650, 48 h, E. coli filamentation inducers, primary screen (AID 1179).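 Also: screen aims at cell division blockers that make cells filament.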 Conditions: E. coli DRC39 delta-acrAB growth, higher = more signal, called active from +8 up or from −8 down.
Test [18] in a line: viability profiling in RPMI8226 myeloma cells – cell-based, resazurin fluorescence, basal, 24 h, PK04 Diversity Set, profiling panel (AID 1180).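 Also: RPMI8826 multiple myeloma cell line at 5000 cells per well; test concentration not given here.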 Conditions: higher = more signal.
Test [19] concerns the target E3 ubiquitin-protein ligase XIAP (Homo sapiens) (UniProt P98170). Nature of the test: small molecules binding XIAP protein – biophysical, small-molecule microarray, fluorescence 635 nm, primary screen (AID 1181).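 Also: score merges 667 nm emission and signal to noise over triplicate slides.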 The note with it: higher = more signal.

Each structure is given as a SMILES string. Active and inactive are the calls of the source.

Sequence of Dihydroorotate dehydrogenase (quinone), mitochondrial (Plasmodium falciparum (isolate 3D7)) (Q08210 whole entry, looked up): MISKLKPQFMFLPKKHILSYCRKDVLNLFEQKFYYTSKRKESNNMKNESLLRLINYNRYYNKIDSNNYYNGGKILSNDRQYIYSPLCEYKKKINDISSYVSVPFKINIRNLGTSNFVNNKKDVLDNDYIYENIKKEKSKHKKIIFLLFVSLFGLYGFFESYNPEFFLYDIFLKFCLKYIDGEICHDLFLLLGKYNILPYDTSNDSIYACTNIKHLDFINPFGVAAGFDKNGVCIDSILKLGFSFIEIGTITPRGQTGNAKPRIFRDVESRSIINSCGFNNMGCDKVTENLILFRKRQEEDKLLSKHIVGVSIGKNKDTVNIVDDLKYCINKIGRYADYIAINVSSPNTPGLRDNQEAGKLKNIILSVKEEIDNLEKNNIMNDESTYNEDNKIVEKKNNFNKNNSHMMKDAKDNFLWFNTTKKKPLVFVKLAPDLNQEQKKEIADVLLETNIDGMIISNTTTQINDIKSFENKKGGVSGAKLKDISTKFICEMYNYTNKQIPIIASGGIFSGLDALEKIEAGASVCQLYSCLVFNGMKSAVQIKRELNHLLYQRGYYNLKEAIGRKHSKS
Sequence of E3 ubiquitin-protein ligase XIAP (Homo sapiens) (P98170 whole entry, looked up): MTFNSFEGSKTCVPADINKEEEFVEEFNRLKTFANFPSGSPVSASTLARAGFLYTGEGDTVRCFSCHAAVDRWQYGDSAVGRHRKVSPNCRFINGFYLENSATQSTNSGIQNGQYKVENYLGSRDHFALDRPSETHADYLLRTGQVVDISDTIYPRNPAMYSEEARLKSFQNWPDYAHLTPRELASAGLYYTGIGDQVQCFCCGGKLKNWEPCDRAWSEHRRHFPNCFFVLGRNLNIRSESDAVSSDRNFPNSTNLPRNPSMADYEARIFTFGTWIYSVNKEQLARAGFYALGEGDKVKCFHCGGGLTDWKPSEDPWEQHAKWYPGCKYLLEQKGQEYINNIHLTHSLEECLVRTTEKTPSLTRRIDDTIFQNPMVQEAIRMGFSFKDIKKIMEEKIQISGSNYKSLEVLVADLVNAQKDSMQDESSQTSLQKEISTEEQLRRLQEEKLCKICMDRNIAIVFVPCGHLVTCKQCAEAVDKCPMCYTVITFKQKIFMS

For `C=C[C@H](OC)[C@@H](OC(=O)Nc1ccc(SC)cc1)c1ccc(OC)c(O)c1`, the z-score in test [1] was 1.73; in test [2], 0.182; in [3] it was 0.907; in test [4] it was 0.898; in test [5], 0.524; in [6] it was 0.163. The z-score in test [7] was 1.15 (inactive); in [8], 0.412; in test [9], 0.761; in test [10], 0.595 (inactive); in test [11], 1.06; in test [12] it was -1.14 (inactive). Moreover, the z-score is 0.7 (inactive) in test [13]; -1.55 (inactive) in [15]; 1.51 (inactive) in test [16]; 1.93 (inactive) in test [17]; 0.933 in test [18]. For the same compound, the composite z-score in [14] was -0.768 (inactive); in test [19], -0.0773.
For `CC(=O)Nc1ccc([C@H]2[C@H](C)CC[C@H]3C(=O)N4[C@@H](CC[C@@H](C)[C@@H]4c4ccc(NC(C)=O)cc4)C(=O)N32)cc1`, the z-score in test [1] is 1.04; in test [2], 1.1; in test [3] it was 0.277; in [4], -0.715; in test [5] it was -0.439; in test [6], -1.16. In addition, the z-score in test [7] was -0.183 (inactive); in [8], -0.365; in test [9], -0.559; in test [10] it was 0.553 (inactive); in [11], 1.23; in [12], -1.08 (inactive). Further, the z-score was -0.269 (inactive) in test [13]; 0.897 (inactive) in test [15]; 1.22 (inactive) in test [16]; 0.141 (inactive) in test [17]; 0.868 in test [18]. Further, the composite z-score in [14] is 0.124 (inactive); in [19], -0.0204.
As to `O=C1O[C@@H](c2ccccc2)[C@@H](c2ccccc2)N2[C@@H](c3ccc(O)cc3)[C@]3(C(=O)Nc4ccc(C#CC5(O)CCCCCC5)cc43)[C@@H](C(=O)Nc3nc4ccccc4s3)[C@H]12`, the z-score in [1] is 1.46; in test [2], 2.07; in test [3], 0.417; in test [4] it was -1.55; in [5], -1.97; in test [6] it was -2.15. The z-score in [7] was -0.444 (inactive); in test [8] it was -0.567; in test [9] it was 0.159; in test [10], 1.2 (inactive); in [11], 0.527; in test [12], -0.657 (inactive). The z-score in test [13] was 1.19 (inactive); in test [15] it was 0.74 (inactive); in [16], 0.597 (inactive); in [17], 0.946 (inactive); in test [18] it was 0.88. The results for the composite z-score in test [14] and in test [19] were -0.067 (inactive) and -0.184, respectively.
For the compound `CC(C)CNC(=O)[C@@]1(C)c2ccccc2C(=O)N(Cc2ccc(OC(F)(F)F)cc2)[C@H]1c1ccc(CO)cc1`, the z-score in test [1] is 1.69; in test [2] it was 1.68; in test [3], 0.65; in [4], -0.249; in [5], -0.358; in test [6], 3.03. Also, the z-score in test [7] was -0.481 (inactive); in test [8], 0.862; in test [9], 1.38; in test [10], 1.32 (inactive); in test [11], 0.518; in test [12], -1.51 (inactive). Besides, the z-score was 1.88 (inactive) in [13]; -0.229 (inactive) in test [15]; 0.726 (inactive) in test [16]; 0.152 (inactive) in test [17]; 1.75 in [18]. Also, the composite z-score is 0.329 (inactive) in test [14] and 0.149 in test [19].
As to `C=CCN1C(=O)[C@@]2(O[C@@H](CCn3cc([C@H](O)c4ccccc4)nn3)[C@H]([Si](C)(C)c3ccc(OC)cc3)[C@H]2C)c2cc(N3CCOC3=O)ccc21`, the z-score in test [1] is -0.873; in [2], 3.06; in [3] it was -1.2; in [4], -1.81; in test [5], -1.93; in [6] it was 1.09. Further, the z-score in test [7] is 1.92 (inactive); in test [8], -0.376; in test [9], 0.753; in test [10] it was -1.97 (inactive); in [11], -0.555; in [12], -1.5 (inactive). The z-score in test [13] was -0.365 (inactive); in test [15], -1.57 (inactive); in [16], 1.41 (inactive); in [17] it was 0.391 (inactive); in test [18], -1.24. For the same compound, the values for the composite z-score in test [14] and in test [19] were -1.47 (inactive) and 0.076, respectively.
`Cc1ccc(S[C@]2(C(=O)NCCN3CCOCC3)CC(=O)N(C3Cc4ccccc4C3)[C@@H]2c2ccc(CO)cc2I)cc1`: the z-score in test [1] was 1.47; in test [2] it was 1.33; in [3], -0.0794; in test [4], -3.23; in test [5], -1.84; in test [6], 0.899. The z-score is -0.211 (inactive) in test [7]; -0.993 in [8]; -1.02 in test [9]; 0.842 (inactive) in [10]; 0.0862 in test [11]; -5.55 (inactive) in [12]. In addition, the z-score in test [13] was -1.48 (inactive); in test [15], -2.62 (inactive); in test [16] it was -0.0522 (inactive); in test [17], -0.169 (inactive); in test [18] it was -1.41. Moreover, the composite z-score in test [14] was -0.24 (inactive); in [19], 0.194.
As to `COCCOC(=O)N1C(=O)[C@@]2(c3cc(C#CCCO)ccc31)[C@H](C(=O)N1CCCCCCC1)[C@H]1C(=O)O[C@H](c3ccccc3)[C@H](c3ccccc3)N1[C@@H]2c1ccc(O)cc1`, the z-score is 1.53 in test [1]; 0.843 in [2]; 1.87 in test [3]; 0.555 in [4]; -0.479 in test [5]; 0.538 in test [6]. For the same compound, the z-score in [7] was 2.37 (inactive); in test [8], -1.04; in [9], 0.0272; in test [10], 0.641 (inactive); in [11] it was 0.801; in test [12] it was -1.74 (inactive). Also, the z-score in [13] is 1.14 (inactive); in test [15] it was -2.75 (inactive); in [16] it was 0.561 (inactive); in test [17], 1.43 (inactive); in test [18] it was 0.613. The composite z-score in [14] was 0.138 (inactive); in test [19], 0.144.
Take `CO[C@H]1COC(=O)[C@@H](OCc2ccccc2)C=C[C@H](C)[C@@H](OC)COC(=O)[C@H](OCc2ccccc2)C=C[C@@H]1C`: the z-score in test [1] was 0.665; in [2], 1.21; in test [3] it was 1.45; in test [4], 0.301; in test [5] it was 0.0913; in [6], 1.6. For the same compound, the z-score in test [7] was 0.382 (inactive); in test [8], -0.262; in [9], 2.82; in test [10], 1.76 (inactive); in test [11], 1.12; in test [12] it was -2.2 (inactive). Also, the z-score is 1.6 (inactive) in [13]; -3.47 (inactive) in test [15]; 0.422 (inactive) in test [16]; -0.97 (inactive) in test [17]; 0.193 in [18]. Further, the composite z-score was -1.11 (inactive) in test [14] and -0.148 in test [19].
For `O=[N+]([O-])c1ccc(C[n+]2ccc3ccc(O)cc3c2)o1`, the z-score in [1] was 1.21; in [2] it was 0.233; in [3] it was -0.489; in test [4], 0.216; in test [5], 0.705; in [6], -1.43. Also, the z-score in [7] was -0.157 (inactive); in [8] it was -0.158; in [9] it was 0.648; in test [10], -1.02 (inactive); in test [11] it was -0.104; in test [12], -5.54 (inactive). Besides, the z-score in test [13] is 0.342 (inactive); in [15], -0.234 (inactive); in [16] it was -0.55 (inactive); in test [17], -0.688 (inactive); in [18], 0.405. In addition, the values for the composite z-score in test [14] and in [19] were -2 (inactive) and 0.411, respectively.
